Common to all, as to test: DAPPL (digital affinity profiling via proximity ligation, sequencing); 10 mM Tris-HCl pH 7.5, 50 mM NaCl, 1 mM DTT, 4% glycerol, room temperature, 30 min; GST-TFs on glutathione beads, 16-mer random dsDNA library, 0.1% formaldehyde crosslink after washing; high values mean tight binding
Holding throughout (conditions): protein: recombinant; tags: N-terminal GST; dsDNA, one strand shown

One test has as its target T1, FLI1 (Homo sapiens, UniProt Q01543 1-452).
T1 sequence: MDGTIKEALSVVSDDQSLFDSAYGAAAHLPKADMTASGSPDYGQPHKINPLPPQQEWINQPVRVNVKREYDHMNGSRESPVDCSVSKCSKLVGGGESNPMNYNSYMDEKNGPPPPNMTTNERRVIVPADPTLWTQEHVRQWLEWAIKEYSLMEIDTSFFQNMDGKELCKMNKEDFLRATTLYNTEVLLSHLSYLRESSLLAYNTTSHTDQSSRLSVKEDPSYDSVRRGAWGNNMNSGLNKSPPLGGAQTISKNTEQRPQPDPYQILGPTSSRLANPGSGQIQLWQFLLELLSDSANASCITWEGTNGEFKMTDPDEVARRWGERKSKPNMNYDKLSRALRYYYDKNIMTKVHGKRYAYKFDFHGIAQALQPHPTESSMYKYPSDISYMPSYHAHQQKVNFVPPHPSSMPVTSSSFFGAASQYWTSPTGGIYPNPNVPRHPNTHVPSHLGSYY
The gist of the method:
(§1)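 Beads coated with glutathione captured GST-fused human transcription factors that had been expressed in yeast, and the factors were then given DNA barcodes and pooled with a tag-only sample. The pools were incubated with 200 nmole of a random double-stranded 16-mer DNA library in Tris/NaCl/DTT/glycerol buffer for 30 min at room temperature, washed, crosslinked with 0.1% formaldehyde and proximity-ligated with BsaI/T4 ligase at 37 °C for 1 h. PCR amplification and Illumina NextSeq500 sequencing came last. Binding signal is each hexamer's read frequency for a factor divided by its frequency for the tag-only sample.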

For another test, the target named is T2, ELK1 (Homo sapiens, UniProt P19419 1-428).
T2 sequence: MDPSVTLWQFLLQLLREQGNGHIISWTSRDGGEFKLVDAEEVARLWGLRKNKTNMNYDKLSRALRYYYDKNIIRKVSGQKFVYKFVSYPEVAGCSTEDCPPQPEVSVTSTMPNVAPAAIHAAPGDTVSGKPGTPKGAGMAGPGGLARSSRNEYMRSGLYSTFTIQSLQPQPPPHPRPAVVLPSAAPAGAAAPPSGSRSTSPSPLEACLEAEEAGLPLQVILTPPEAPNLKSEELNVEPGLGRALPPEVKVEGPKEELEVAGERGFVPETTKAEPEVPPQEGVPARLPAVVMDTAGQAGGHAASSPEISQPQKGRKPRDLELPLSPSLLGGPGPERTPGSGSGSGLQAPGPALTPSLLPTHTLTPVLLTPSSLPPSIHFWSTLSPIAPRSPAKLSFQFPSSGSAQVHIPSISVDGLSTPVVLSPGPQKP
The gist of the method:
as §1

Another test deals with T3, GABPA (Homo sapiens, UniProt Q06546 1-454).
T3 sequence: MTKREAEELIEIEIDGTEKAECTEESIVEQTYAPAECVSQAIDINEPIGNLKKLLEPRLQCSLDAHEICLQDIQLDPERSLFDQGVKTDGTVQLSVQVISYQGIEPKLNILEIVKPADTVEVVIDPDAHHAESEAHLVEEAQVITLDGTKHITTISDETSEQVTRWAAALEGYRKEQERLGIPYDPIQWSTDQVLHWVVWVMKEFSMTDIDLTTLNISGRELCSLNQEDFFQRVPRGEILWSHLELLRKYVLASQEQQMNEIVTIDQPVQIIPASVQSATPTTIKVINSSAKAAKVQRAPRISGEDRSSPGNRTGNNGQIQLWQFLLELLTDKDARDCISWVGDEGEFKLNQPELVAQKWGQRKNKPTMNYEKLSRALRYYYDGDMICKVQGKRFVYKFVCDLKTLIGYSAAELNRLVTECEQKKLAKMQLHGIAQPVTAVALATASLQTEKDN
The gist of the method: as §1

The next test has as its target T4, ERG (Homo sapiens, UniProt P11308 1-479).
T4 sequence: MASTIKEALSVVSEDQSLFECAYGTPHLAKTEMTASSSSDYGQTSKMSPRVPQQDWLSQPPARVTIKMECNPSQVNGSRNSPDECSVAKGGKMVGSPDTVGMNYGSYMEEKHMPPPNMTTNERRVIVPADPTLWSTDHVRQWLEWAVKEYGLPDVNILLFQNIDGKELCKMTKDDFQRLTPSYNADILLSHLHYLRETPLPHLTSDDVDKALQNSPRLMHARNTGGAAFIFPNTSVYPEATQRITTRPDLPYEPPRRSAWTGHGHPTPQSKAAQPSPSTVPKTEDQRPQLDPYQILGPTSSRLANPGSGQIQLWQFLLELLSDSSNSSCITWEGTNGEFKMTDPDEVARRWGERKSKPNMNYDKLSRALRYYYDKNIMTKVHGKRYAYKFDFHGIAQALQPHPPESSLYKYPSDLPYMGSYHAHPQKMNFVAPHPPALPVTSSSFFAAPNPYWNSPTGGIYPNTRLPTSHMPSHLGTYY
The gist of the method:
as §1

The target in another test is ELF1 (Homo sapiens, UniProt P32519 1-619). The gist of the method:
as §1

The next test concerns the target T5, EHF (Homo sapiens, UniProt Q9NZC4 1-300).
T5 sequence: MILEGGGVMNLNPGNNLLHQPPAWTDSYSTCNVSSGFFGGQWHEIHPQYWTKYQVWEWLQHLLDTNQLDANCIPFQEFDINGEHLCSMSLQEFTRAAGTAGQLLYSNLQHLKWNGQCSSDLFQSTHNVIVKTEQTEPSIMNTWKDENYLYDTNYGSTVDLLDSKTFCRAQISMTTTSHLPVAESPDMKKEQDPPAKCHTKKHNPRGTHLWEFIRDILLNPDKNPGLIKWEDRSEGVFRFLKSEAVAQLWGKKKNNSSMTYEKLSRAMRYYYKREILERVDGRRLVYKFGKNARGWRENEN
The gist of the method: as §1

The target in the next test is SPI1 (Homo sapiens, UniProt P17947 1-270). The gist of the method: as §1
A further test addresses SPIB (Homo sapiens, UniProt Q01892 1-262). The gist of the method: as §1
For the next test, the target named is ETV5 (Homo sapiens, UniProt P41161 1-510). The gist of the method: as §1
Another test concerns the target T6, SPIC (Homo sapiens, UniProt Q8N5J4 1-248).
T6 sequence: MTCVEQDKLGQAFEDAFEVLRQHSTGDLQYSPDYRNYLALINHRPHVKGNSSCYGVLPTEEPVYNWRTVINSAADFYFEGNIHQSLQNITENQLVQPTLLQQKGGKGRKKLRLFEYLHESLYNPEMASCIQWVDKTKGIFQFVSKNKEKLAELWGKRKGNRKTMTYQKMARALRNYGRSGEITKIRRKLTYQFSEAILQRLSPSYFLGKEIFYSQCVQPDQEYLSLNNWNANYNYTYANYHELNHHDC
The gist of the method:
as §1

The target of a further test is ELF4 (Homo sapiens, UniProt Q99607 1-663). The gist of the method: as §1
A further test concerns the target ETV1 (Homo sapiens, UniProt P50549 1-477). The gist of the method: as §1
In the next test the target is T7, ERF (Homo sapiens, UniProt P50548 1-548).
T7 sequence: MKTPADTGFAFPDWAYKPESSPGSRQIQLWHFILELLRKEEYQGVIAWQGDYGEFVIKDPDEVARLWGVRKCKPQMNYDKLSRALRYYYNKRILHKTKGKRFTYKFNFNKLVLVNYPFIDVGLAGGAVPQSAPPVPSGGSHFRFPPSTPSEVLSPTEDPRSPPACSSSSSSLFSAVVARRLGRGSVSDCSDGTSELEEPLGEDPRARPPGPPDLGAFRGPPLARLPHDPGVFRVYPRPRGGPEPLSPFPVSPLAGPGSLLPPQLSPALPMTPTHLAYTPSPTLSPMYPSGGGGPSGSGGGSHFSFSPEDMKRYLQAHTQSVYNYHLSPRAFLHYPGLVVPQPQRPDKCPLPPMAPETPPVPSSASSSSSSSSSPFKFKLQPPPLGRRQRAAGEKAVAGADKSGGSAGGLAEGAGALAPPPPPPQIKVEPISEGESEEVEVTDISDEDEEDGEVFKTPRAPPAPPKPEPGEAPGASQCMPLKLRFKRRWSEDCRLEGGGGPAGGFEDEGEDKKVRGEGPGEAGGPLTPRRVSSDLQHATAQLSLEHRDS
The gist of the method:
as §1

A further test concerns the target T8, ETV3L (Homo sapiens, UniProt Q6ZN32 1-361).
T8 sequence: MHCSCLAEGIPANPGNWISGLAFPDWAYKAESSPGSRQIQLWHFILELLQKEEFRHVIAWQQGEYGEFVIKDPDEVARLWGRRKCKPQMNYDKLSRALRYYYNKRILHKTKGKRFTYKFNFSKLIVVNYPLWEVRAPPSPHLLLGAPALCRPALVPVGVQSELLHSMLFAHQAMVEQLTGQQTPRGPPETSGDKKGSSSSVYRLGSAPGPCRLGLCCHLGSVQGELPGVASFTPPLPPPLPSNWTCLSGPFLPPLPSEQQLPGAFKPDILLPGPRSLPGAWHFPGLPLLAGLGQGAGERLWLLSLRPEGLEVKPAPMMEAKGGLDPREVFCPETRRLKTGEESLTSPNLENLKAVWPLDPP
The gist of the method: as §1

Another test concerns the target T9, ELF5 (Homo sapiens, UniProt Q9UKW6-2 1-255).
T9 sequence: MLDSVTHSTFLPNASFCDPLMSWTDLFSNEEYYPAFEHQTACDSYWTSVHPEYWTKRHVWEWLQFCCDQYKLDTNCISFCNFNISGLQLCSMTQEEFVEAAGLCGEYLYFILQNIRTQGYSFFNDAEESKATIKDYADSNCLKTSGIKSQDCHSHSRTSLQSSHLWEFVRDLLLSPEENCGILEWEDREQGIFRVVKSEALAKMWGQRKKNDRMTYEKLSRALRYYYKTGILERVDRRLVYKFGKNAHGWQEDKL
The gist of the method: as §1

The target in the next test is T10, ETV3 (Homo sapiens, UniProt P41162-2 1-143).
T10 sequence: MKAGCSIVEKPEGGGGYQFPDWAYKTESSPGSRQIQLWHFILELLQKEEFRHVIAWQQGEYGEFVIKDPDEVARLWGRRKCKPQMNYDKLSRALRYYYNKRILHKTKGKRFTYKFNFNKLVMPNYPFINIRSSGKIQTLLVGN
The gist of the method:
as §1

The next test deals with T11, ETS2 (Homo sapiens, UniProt P15036 1-469).
T11 sequence: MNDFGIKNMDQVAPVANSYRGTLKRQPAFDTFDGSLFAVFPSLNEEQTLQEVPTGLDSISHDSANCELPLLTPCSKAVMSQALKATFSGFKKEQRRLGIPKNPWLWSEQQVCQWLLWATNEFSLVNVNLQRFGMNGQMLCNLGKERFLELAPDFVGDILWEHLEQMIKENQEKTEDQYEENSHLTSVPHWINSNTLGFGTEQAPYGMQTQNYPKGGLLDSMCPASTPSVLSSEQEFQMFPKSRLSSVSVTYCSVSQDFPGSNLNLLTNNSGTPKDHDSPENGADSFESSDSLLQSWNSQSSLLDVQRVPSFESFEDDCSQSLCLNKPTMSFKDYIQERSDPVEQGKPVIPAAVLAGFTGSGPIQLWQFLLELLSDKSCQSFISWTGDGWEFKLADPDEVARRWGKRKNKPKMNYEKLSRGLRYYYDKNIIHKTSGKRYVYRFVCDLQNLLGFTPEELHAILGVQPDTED
The gist of the method: as §1

The target of a further test is ETV6 (Homo sapiens, UniProt P41212 1-452). The gist of the method:
as §1

This is an account of results in PMC7862700, “An all-to-all approach to the identification of sequence-specific readers for epigenetic DNA modifications on cytosine”.

Sequence of ELF4 (Q99607 whole entry): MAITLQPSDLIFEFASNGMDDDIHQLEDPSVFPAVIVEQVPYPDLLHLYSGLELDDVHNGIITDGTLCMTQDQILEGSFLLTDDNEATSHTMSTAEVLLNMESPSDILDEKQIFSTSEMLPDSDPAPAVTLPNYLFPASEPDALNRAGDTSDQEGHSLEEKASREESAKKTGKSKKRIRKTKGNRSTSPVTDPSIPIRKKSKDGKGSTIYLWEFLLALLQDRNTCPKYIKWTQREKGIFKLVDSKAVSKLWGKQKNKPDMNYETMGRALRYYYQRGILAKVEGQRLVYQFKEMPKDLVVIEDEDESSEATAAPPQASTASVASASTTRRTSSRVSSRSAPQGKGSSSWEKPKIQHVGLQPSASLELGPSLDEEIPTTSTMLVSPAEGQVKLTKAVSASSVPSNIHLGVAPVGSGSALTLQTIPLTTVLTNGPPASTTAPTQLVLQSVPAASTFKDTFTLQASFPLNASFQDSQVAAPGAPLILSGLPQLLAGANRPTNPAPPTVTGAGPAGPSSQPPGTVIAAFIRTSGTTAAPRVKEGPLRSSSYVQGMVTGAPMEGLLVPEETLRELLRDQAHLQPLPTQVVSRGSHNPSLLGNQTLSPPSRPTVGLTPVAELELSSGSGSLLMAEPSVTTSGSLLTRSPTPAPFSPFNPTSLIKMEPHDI
Sequence of ETV5 (P41161 whole entry): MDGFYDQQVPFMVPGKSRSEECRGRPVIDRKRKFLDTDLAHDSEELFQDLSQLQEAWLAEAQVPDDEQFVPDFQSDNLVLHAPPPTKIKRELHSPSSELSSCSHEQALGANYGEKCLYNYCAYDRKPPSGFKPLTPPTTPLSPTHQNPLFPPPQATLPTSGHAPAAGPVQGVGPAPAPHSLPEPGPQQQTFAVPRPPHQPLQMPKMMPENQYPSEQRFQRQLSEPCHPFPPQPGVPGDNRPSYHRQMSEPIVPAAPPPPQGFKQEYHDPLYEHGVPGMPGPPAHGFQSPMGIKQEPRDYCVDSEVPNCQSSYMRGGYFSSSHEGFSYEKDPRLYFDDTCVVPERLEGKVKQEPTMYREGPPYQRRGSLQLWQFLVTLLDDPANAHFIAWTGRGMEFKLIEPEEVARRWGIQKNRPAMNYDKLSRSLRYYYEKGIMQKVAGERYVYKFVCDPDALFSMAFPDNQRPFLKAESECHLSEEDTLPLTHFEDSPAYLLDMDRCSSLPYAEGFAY
Sequence of SPIB (Q01892 whole entry): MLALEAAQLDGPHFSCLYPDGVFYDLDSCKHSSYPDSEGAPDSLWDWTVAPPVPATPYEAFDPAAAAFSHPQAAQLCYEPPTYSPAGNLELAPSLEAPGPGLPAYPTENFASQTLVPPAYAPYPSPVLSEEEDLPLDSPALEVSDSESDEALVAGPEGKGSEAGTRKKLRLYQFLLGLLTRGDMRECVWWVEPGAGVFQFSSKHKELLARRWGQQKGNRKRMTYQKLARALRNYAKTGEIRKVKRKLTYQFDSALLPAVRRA
Sequence of ELF1 (P32519 whole entry): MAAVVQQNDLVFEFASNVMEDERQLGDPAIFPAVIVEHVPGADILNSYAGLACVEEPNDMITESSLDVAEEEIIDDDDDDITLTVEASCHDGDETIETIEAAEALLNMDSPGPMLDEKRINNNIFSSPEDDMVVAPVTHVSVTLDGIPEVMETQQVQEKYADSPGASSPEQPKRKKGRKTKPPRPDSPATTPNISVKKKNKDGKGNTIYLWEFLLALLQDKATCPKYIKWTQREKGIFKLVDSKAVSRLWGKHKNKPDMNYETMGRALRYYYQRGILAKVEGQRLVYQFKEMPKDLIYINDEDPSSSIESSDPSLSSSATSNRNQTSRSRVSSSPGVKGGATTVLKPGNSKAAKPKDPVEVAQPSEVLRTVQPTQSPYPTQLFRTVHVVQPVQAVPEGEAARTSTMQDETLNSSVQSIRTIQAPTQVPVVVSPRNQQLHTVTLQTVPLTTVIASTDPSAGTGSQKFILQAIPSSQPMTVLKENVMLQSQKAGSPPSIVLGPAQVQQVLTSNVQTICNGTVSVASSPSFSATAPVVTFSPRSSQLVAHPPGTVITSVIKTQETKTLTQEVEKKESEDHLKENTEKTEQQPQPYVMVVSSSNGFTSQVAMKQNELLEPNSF
Sequence of ETV1 (P50549 whole entry): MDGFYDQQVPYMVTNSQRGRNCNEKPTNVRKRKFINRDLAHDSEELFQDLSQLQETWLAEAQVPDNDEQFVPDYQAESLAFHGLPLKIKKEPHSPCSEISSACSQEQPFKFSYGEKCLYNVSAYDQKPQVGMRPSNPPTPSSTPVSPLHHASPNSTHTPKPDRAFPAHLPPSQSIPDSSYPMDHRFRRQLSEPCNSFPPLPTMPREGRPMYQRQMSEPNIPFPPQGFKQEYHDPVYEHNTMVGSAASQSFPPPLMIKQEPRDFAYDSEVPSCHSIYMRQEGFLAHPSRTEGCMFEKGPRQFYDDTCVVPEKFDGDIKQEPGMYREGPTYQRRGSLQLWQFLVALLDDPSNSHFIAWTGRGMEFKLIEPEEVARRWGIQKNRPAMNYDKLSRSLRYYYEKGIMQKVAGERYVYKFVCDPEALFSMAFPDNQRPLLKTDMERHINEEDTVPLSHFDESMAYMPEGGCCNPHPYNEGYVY
Sequence of ETV6 (P41212 whole entry): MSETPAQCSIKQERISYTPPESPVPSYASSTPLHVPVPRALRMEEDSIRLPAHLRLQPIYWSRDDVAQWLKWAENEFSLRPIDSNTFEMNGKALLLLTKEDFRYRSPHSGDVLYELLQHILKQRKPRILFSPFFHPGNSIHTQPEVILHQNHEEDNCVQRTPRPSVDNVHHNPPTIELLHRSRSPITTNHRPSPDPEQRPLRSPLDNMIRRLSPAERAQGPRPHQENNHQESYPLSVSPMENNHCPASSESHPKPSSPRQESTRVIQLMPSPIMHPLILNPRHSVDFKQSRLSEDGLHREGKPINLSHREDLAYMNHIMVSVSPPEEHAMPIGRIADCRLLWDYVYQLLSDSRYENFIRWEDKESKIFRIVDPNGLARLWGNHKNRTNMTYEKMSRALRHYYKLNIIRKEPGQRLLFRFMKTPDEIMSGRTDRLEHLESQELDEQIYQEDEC

Take GTTGAT: the binding signal with FLI1 was 1.04 fold enrichment (6-mer frequency, TF over GST control); with ELK1, 1.12 fold enrichment (6-mer frequency, TF over GST control); with GABPA, 1.12 fold enrichment (6-mer frequency, TF over GST control); in the test with ERG, 1.08 fold enrichment (6-mer frequency, TF over GST control); in the test with ELF1, 1.11 fold enrichment (6-mer frequency, TF over GST control); with EHF, 1.04 fold enrichment (6-mer frequency, TF over GST control). In addition, the binding signal was 1.12 fold enrichment (6-mer frequency, TF over GST control) with SPI1; 1.1 fold enrichment (6-mer frequency, TF over GST control) in the test with SPIB; 1.14 fold enrichment (6-mer frequency, TF over GST control) with ETV5; 1.17 fold enrichment (6-mer frequency, TF over GST control) with SPIC; 1.15 fold enrichment (6-mer frequency, TF over GST control) with ELF4; 1.09 fold enrichment (6-mer frequency, TF over GST control) in the test with ETV1. The binding signal with ERF is 1.05 fold enrichment (6-mer frequency, TF over GST control); with ETV3L it was 1.09 fold enrichment (6-mer frequency, TF over GST control); with ELF5, 1.05 fold enrichment (6-mer frequency, TF over GST control); with ETV3, 1.08 fold enrichment (6-mer frequency, TF over GST control).

On to TCGTCA, for which the binding signal with FLI1 is 1.05 fold enrichment (6-mer frequency, TF over GST control); in the test with ELK1 it was 1.09 fold enrichment (6-mer frequency, TF over GST control); with GABPA, 1.06 fold enrichment (6-mer frequency, TF over GST control); with ELF1 it was 1.04 fold enrichment (6-mer frequency, TF over GST control); with EHF it was 1.02 fold enrichment (6-mer frequency, TF over GST control); with SPI1, 1.02 fold enrichment (6-mer frequency, TF over GST control). The binding signal was 1.04 fold enrichment (6-mer frequency, TF over GST control) in the test with SPIB; 1.04 fold enrichment (6-mer frequency, TF over GST control) with ETV5; 1.15 fold enrichment (6-mer frequency, TF over GST control) in the test with SPIC; 1.11 fold enrichment (6-mer frequency, TF over GST control) with ELF4; 1.09 fold enrichment (6-mer frequency, TF over GST control) with ETV1; 1.06 fold enrichment (6-mer frequency, TF over GST control) with ERF. For the same sequence, the binding signal is 1.1 fold enrichment (6-mer frequency, TF over GST control) in the test with ETS2 and 1.03 fold enrichment (6-mer frequency, TF over GST control) with ETV6.
